# Laboratory results taken from PubChem BioAssay AID1851 (National Center for Advancing Translational Sciences (NCATS), 2009).
# “And” between values parts separate entries of the source, which are not always exact repeats. Equal values may be shown once. Out of some 16,000 compounds screened, about 4,000 (25%) were called active. Inconclusive results (about 26%) are left out. The call rests on the fitted dose curve; in most records, active means well fitted curve in the direction sought with a large enough effect; inconclusive means small, poorly fitted or top-dose-only effect, or effect the other way; inactive means no such curve, though single readings can be large or run the other way. The list is a sample of the results. More than one record can exist for a structure, and the calls need not agree.
# Target: Cytochrome P450 2C9 (Homo sapiens) (UniProt P11712)
# Test: Cytochrome panel assay with activity outcomes
# Conditions: recombinant CYP, pro-luciferin dealkylation, luminescence, p450-cyp2c9; series mostly up to 57.1 µM; activity, negative = inhibition: at the top concentration
# Protocol: The P450 gene superfamily is involved in the metabolism and clearance of xenobiotics. This assay used various human CYP P450 isozymes to measure the dealkylation of various pro-luciferin substrates to luciferin. The luciferin is then measured by luminescence after the addition of a luciferase detection reagent. Pro-luciferin substrate concentration in the assay was equal to its KM for its CYP P450 isozyme. Inhibitors and some substrates limit the production of luciferin, and decrease measured luminescence.
# NCGC Assay Protocol Summary:
# 1, Reagent, 2 uL, Isozyme and Pro-Luciferin
# 2, Library compounds, 23 nl, 40 uM to 0.24 nM dilution series
# 3, Controls, 23 nl, Isozyme specific inhibitor
# 4, Reagent, 2 uL, NADPH regeneration solution
# 5, Incubation time, 60 min, Isozyme specific temperature
# 6, Reagent, 4ul, Detection reagent
# 7, Incubation time, 20 min, Isozyme specific temperature
# 8, Detection, 1 sec, ViewLux luminescent read
# The luciferase-based P450-GloTM Screening Systems were obtained from Promega (Madison, WI) for CYP 1A2 (V9770), CYP 2C9 (V9790), CYP2 C19 (V9880), CYP 2D6 (V9890), and CYP 3A4 Luciferin-PPXE (V9910) and were adapted for 1,536-well microplates and an automated protocol. The control compounds furafylline for 1A2 (F124), sulfaphenazole for CYP 2C9 (S0758), ketoconazole for CYP 2C19 (K1003), quinidine for 2D6 (Q3625), and ketoconazole for 3A4 (K1003) were purchased from Sigma Aldrich (St. Louis, MO). Recombinant P450 enzymes were obtained from baculovirus constructs expressed in insect cells (BD/Gentest).
# Medium-binding white solid Kalypsys plates used. Mixtures kept on ice. 1A2: 10 nM 1A2, 100 uM Luc-ME, 100 mM KPO4; 2C9: 10 nM 2C9, 100 uM Luc-H, 25 mM KPO4; 2C19: 5 nM 2C19, 10 uM Luc-H EGE, 50 mM KPO4; 2D6: 5 nM 2D6, 30 uM Luc-ME EGE, 100 mM KPO4; 3A4: 10 nM, 25 uM Luc-PPXE. All amounts are reflected in their final concentration, working concentration is 2x.
# NADPH regeneration solution: 1.3 mM NADP+, 3.3 mM glucose-6-phosphate, 3.3 mM MgCl2, 0.4 U/mL glucose-6-phosphate dehydrogenase for all isozymes, 200 mM KPO4 for 3A4. Mixture prepared at RT but kept on ice during automated run.
# RT incubation in auxilliary plate hotel for 1A2, 2D6, and 3A4; 37C for 2C9 and 2C19.
# Keywords: P450, CYP1A2, CYP2C19, CYP2C9, CYP2D6, CYP3A4, Luciferase, MLSMR, MLSCN, NIH Roadmap, qHTS, NCGC
# On the % scale 0 is the no-effect control and ±100 the full control effect.
# Chain of Cytochrome P450 2C9 (Homo sapiens) (P11712 whole entry, looked up): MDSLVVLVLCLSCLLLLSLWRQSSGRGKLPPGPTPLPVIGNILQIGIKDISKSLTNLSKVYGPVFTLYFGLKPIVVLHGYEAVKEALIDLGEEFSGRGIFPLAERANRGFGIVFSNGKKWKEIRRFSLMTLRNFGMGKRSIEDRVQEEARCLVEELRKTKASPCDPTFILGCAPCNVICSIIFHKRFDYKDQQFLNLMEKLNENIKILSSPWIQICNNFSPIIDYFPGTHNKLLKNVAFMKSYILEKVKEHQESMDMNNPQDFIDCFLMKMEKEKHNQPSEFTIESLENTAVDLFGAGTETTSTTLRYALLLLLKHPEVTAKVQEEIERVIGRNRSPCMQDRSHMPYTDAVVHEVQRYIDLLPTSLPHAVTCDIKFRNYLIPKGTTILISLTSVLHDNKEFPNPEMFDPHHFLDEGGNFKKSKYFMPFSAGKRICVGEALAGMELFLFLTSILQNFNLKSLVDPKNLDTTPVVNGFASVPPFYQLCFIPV
SMILES,"activity, negative = inhibition",AC50
COc1ccccc1CN1CCCC2(CCN(C(=O)Oc3ccccc3)CC2)C1,2.58% (inactive),–
Nc1nc(N)c(N=Nc2ccc([As](=O)(O)O)cc2)c(=O)[nH]1,3.51% [at 11.4 µM] (inactive),–
CCn1cnc2c(Nc3cccc(Cl)c3)nc(N[C@@H]3CCCC[C@H]3N)nc21,-29.6% (inactive),–
NCCSC(c1ccccc1)c1ccccc1,–,1 µM (active)
CCN=C=NCCCN(C)C,-7.95% [at 11.4 µM] (inactive),–
O=c1[nH]c(=O)n([C@H]2C[C@H](O)[C@H](CO)O2)cc1/C=C\Br,2.05% (inactive),–
COC(=O)N1CCN(C(=O)Cc2ccc(Cl)c(Cl)c2)[C@H](CN2CCCC2)C1,–,inactive and 12.6 µM (active)
CNCCCc1ccccc1,-34.8% (inactive),–
CCOC(=O)c1ncn2c1CN(C)C(=O)c1cc(F)ccc1-2,0.585% (inactive),–
CCN1CCN(S(=O)(=O)c2ccc(Cl)nc2)CC1,16% (inactive),–
C=CCn1c(O)c(C(CC)=NC2CC2)c(=O)[nH]c1=O,inactive,–
C[C@]12CCC3c4ccc(OCC(=O)O)cc4CCC3C1CCC2=O (some centres undefined),-4.6% [at 11.4 µM] (inactive),–
CN1C(=O)CCS(=O)(=O)[C@H]1c1ccc(Cl)cc1,2.23% (inactive),–
CC1=C2C(=O)[C@@H]3[C@@H](CC=C4C[C@@H](O)CC[C@@]43C)[C@H]2CC[C@@]12O[C@H]1C[C@H](C)CN[C@H]1[C@@H]2C,-3.17% [at 11.4 µM] (inactive),–
O=C(Oc1ccccc1)N1CCC[C@@]2(CCN(C(c3ccccc3)c3ccccc3)C2)C1,-10.2% (inactive),–
CC(C)(C)NC[C@@H](O)COc1cccc2[nH]c(C#N)cc12,-27.6% (inactive),–
CC[C@@H](CO)NC(=O)[C@H]1C=C2c3cccc4c3c(cn4C)C[C@H]2N(C)C1,-29.9% (inactive),–
C[C@H](Br)CN(C[C@H](C)Br)c1ccc2c(c1)Cc1ccccc1-2,–,3.16 µM (active)
Cc1ccccc1-c1nc(CS(=O)CC(=O)N2CCC3(CC2)OCCO3)c(C)o1 (centres undefined),–,5.01 µM (active)
Cc1nc2sccc2c(=O)n1-c1ccccc1Cl,inactive,–
N[C@H](Cc1ccc2oc3cc(=O)c4ccccc4c-3nc2c1)C(=O)O,-13.7% [at 11.4 µM] (inactive),–
CCNC(=O)[C@@H]1O[C@@H](n2cnc3c(N)ncnc32)[C@@H](O)[C@H]1O,-17% (inactive),–
C[C@](N)(CCP(=O)(O)O)C(=O)O,7.57% (inactive),–
Cc1nc(-c2ccc(-c3ccc(C(=O)N4CCc5cc6c(cc54)C4(CCN(C)CC4)CO6)cc3)c(C)c2)no1,–,inactive and 7.94 µM (active)
Oc1ccc2c3c1O[C@H]1c4[nH]c5c(c4C[C@@]4(O)[C@@H](C2)N(CC2CC2)CC[C@]314)C[C@]1(O)[C@H]2Cc3ccc(O)c4c3[C@@]1(CCN2CC1CC1)[C@@H]5O4,inactive,–

SMILES,"activity, negative = inhibition",AC50
C[C@H](N)Cc1c[nH]c2ccc(O)cc12,11.8% (inactive),–
Cc1sc2c(c1C)C(c1ccc(C(C)(C)C)cc1)=NCC(=O)N2CC(=O)Nc1nccs1,–,12.6 µM (active)
CO[C@H]1[C@H](O)[C@H](O[C@@H]2[C@H](Oc3cccc4c(O)c5c(=O)oc6ccc(C)c7c(=O)oc(c34)c5c67)O[C@@H](C)[C@H](O)[C@H]2O)O[C@@H](C)[C@@H]1O,-7.14% [at 11.4 µM] (inactive),–
Clc1cc(I)cc(Cl)c1NC1=NCCN1,8.41% (inactive),–
N[C@@H](Cc1cc(Br)c(O)c(Br)c1)C(=O)O,-7.73% [at 11.4 µM] (inactive),–
CN1[C@H](CC(=O)c2ccccc2)CCC[C@H]1C[C@H](O)c1ccccc1,-7.25% (inactive),–
CC(=O)N1CCC2(CC1)CC(=O)c1cc(OCC(=O)N3CCN(C)CC3)ccc1O2,-11.2% (inactive),–
c1cnc(N2CC[C@@]3(CCCNC3)C2)nc1,-12.7% (inactive),–
O=C(Nc1cccc(C(F)(F)F)c1)c1cccn(Cc2ccc3c(c2)OC(F)(F)O3)c1=O,–,3.16 µM (active)
Cc1ccc(C(=O)C2C(=O)c3ccccc3C2=O)cc1,–,2.24 µM (active)
CCNC(=S)NC1CC2CCCC(C1)N2Cc1ccco1 (centres undefined),-3.86% (inactive),–
O=C(O)c1cc(N=Nc2ccc([As](=O)(O)O)cc2)ccc1O,11.3% [at 11.4 µM] (inactive),–
C=CCN1C[C@@H](C)N([C@H](c2ccc(C(=O)N(CC)CC)cc2)c2cccc(OC)c2)C[C@H]1C,-9.55% (inactive),–
Cc1cc(OCc2ccc([N+](=O)[O-])cc2)c2c3c(c(=O)oc2c1)CCCC3,–,0.141 µM (active)
CCCN[C@@H]1CCc2c(OC)cccc2[C@@H]1C,inactive,–
O=C(O)Cc1cnc[nH]1,-5.96% (inactive),–
CC(=O)C1=C(O)[C@@H]2[C@@H]3c4c[nH]c5cccc(c45)C[C@@H]3C(C)(C)N2C1=O,–,31.6 µM (active)
CN1CCc2cc(O)cc3c2[C@H]1Cc1ccc(O)c(O)c1-3,-22.6% (inactive),–
CCN(CC)C1=NC(=[N+](CC)CC)c2ccccc21,inactive,–
Cc1sc2ccccc2c1CC1=NCCN1,-12.9% (inactive),–
C=C1C(O)(c2ccccc2)C2CC[N+]1(C)CC2 (centres undefined),35.1% (inactive),–
O=C(O)C(C(=O)O)P(=S)(S)c1ccccc1 (centres undefined),4.02% [at 11.4 µM] (inactive),–
CCN1CCN(Cc2cc(OC)c(OC)cc2[N+](=O)[O-])CC1,22.2% (inactive),–
C=C[C@]12CN(C)[C@H]3C1[C@@]1(C(=O)Nc4ccccc41)[C@H]1C[C@H]2[C@H]3CO1,-13.2% [at 25.6 µM] (inactive),–
